Test results from PubChem BioAssay (NCI).
The panel holds about 83,000 compounds, 20% with a hit somewhere; the sample as a whole holds those more often.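 Step 1: grow cells in 96-well plates. Step 2: add test compound at a single concentration. Step 3: incubate 48 h. Step 4: record percent growth.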 Unmarked numbers belong to inactive results. Active and inactive are the calls of the source. Rule for the calls: active = growth percent below 10; inactive = the rest.

Experiments:
Assay in all cases: NCI-60 one-dose screen, 48 h (100 = growth as untreated, 0 = no growth, -100 = all killed)
Details in all cases: 10 µM unless noted
[1] = system: HCT-15 colon
[2] = system: HT29 colon
[3] = system: SNB-75 CNS
[4] = system: SNB-19 CNS
[5] = system: U251 CNS
[6] = system: PC-3 prostate
[7] = system: SK-MEL-5 melanoma
[8] = system: UACC-62 melanoma
[9] = system: LOX IMVI melanoma
[10] = system: SK-MEL-28 melanoma

SMILES | growth [1] | growth [2] | growth [3] | growth [4] | growth [5] | growth [6] | growth [7] | growth [8] | growth [9] | growth [10]
COc1ccc(/C=N\NC(=O)c2cnn(CC(O)c3ccccc3)c2N)cc1OCc1ccc(Cl)cc1 (stereo not given) | 70.5% | 90.6% | 60.8% | 68.2% | 60.6% | 63.6% | 92.2% | 81.1% | 54.6% | 71.4%
CNC(=O)Nc1ccc(Nc2cc(-c3ccc(-n4cccn4)cc3)[nH]n2)c(C)c1 | 103% | 120% | 123% | 97.6% | 106% | 107% | 97.7% | 114% | 129% | 114%
Brc1cc(-c2cc(-c3ccc4c(c3)OCCO4)[nH]n2)cs1 | 24.4% | 22.6% | 19.9% | 56.9% | 40% | 61.8% | 23.5% | 54.7% | 42.3% | 58.6%
NNc1nnc2nc(Nc3ccccc3)nc(Nc3ccc(S(N)(=O)=O)cc3)n12 | 100% | 108% | 90.6% | 102% | 105% | 103% | 101% | 95.8% | 97.3% | 106%
CN(C)c1cccc2c(S(=O)(=O)Nc3cccc(-c4csc(NC(=O)CCCCCN5CCN(CCO)CC5)n4)c3)cccc12 | 90.6% | 17% | 80.1% | 87.9% | 70.2% | 72.3% | 79.2% | 94.1% | 12.9% | -7.14% (active)
O=C(CSc1nc2ccccc2c(=O)n1-c1ccc(S(=O)(=O)Nc2ccc(Cl)nn2)cc1)Nc1ccc(S(=O)(=O)Nc2ccc(Cl)nn2)cc1 | 100% | 106% | 96.1% | 101% | 102% | 100% | 97.2% | 94% | 90.4% | 106%
CC[C@H](CC[C@@H](C)[C@H]1CC[C@H]2[C@@H]3CC(=O)C4=CC(=O)/C(=C/c5ccc([N+](=O)[O-])cc5)C[C@]4(C)[C@H]3CC[C@]12C)C(C)C | 96.9% | 104% | 96.1% | 102% | 100% | 94.8% | 96.7% | 90.2% | 107% | 104%
O=C(CSc1nnc(-c2ccc(Cl)cc2)n1-c1ccccc1)Nc1ccccc1Cl | 76.8% | 67.5% | 65.8% | 82.4% | 61.6% | 77.8% | 95.4% | 95.7% | 15% | 99.2%
CCN(CC)c1ccc(/C=N/NC(=O)c2ccc(NS(C)(=O)=O)cc2)c(O)c1 | 20.1% | 27.4% | 48.1% | 34.7% | 23.8% | 31.7% | 0.13% (active) | 0.285% (active) | 0.336% (active) | 23%
CCCC/C(=C\c1ccc(O)c(O)c1)C(=O)NC(Cc1ccccc1)C(=O)C(=O)NCCc1ccc(OC)cc1 (stereo not given) | 93.4% | 105% | 86.9% | 91.2% | 103% | 94.4% | 98.9% | 86.6% | 89.4% | 102%
O=S(=O)(NCCCNc1nccc(-c2[nH]c(-c3ccccc3)nc2-c2ccc(F)c(O)c2)n1)c1ccccc1 | 101% | 98.1% | 79.5% | 110% | 114% | 88.2% | 59.9% | 19.6% | 83.7% | 33.8%
CC(O)c1cccc(/C(N)=N/C(N)=N/c2nc3ccccc3s2)c1 (stereo not given) | 56.7% | 110% | 80% | 89.3% | 74.2% | 64.9% | 83.4% | 87.8% | 64.3% | 100%
O=C(CCCCCCNC(=O)C(O)(O)C(F)(F)F)Nc1nc2ccccc2s1 | 6.75% (active) | 6.91% (active) | 38.9% | 17% | -35.4% (active) | 34.6% | -72.5% (active) | -62.7% (active) | -81.3% (active) | -4.84% (active)
CC(=O)OC[C@]12CC[C@@H](C(=O)/C=C/c3cccnc3)[C@@H]1[C@H]1CC[C@@H]3[C@@]4(C)CC[C@H](OC(C)=O)C(C)(C)[C@@H]4CC[C@@]3(C)[C@]1(C)CC2 | -53% (active) | 6.53% (active) | 54.3% | 46.6% | 23.4% | 19.9% | -96.2% (active) | -4.76% (active) | -84% (active) | -56.4% (active)
Cc1ccccc1Nc1nc(SC(C)C)nc(-c2ccccc2)c1C#N | 58.2% | 53.2% | 101% | 19.9% | 33.8% | 80.8% | 85.2% | 92.3% | 10.5% | 87.3%
O=C(CSc1nnc(-c2cccs2)n1-c1ccccc1)Nc1ccccc1 | 80.3% | 91.1% | -0.436% (active) | 54.1% | 84.3% | 83% | 80.1% | 67.7% | 71.9% | 76.9%
O=C1/C(=C/C=C/c2ccco2)SC(=S)N1Cc1ccccc1 | 65% | 110% | 84.7% | 89.2% | 92.3% | 101% | 98.8% | 82.1% | 96.4% | 101%
C/C(CC1(O)C(=O)Nc2ccccc21)=N\O (stereo not given) | 95.4% | 104% | 92.4% | 103% | 98.8% | 88.6% | 99.9% | 99.7% | 90.4% | 108%
COc1cccc2c1[C@H](OC)[C@]13O[C@@]1(C2=O)[C@H](O)[C@H](C)[C@@](O)(C(=O)[C@@H]1O[C@H]1C)[C@@H]3O | -14.8% (active) | -28.9% (active) | -61.7% (active) | 1.38% (active) | -13.3% (active) | -19.4% (active) | -97.7% (active) | -45.5% (active) | -62% (active) | -10.4% (active)
COC(=O)c1cccc(NC2=C(Cl)C(=O)c3nc(C)ccc3C2=O)c1 | 51.6% | 110% | 119% | 92.2% | 106% | 85.4% | 97.9% | 95.4% | 10.2% | 93.6%
O=C(CSc1cc[n+](CCCCO)c2ccccc12)n1ccc2ccccc21 | 104% | 103% | 96.1% | 100% | 96.3% | 97.6% | 98.7% | 93.5% | 103% | 110%
O=S(=O)(NCCCNc1nccc(-c2[nH]c(-c3ccccc3)nc2-c2ccc(F)c(O)c2)n1)c1cccc(F)c1 | 86% | 99.4% | 69.3% | 110% | 99.4% | 77.3% | 46.5% | 18.2% | 70% | 31.8%

SMILES | growth [1] | growth [2] | growth [3] | growth [4] | growth [5] | growth [6] | growth [7] | growth [8] | growth [9] | growth [10]
COc1ccc(C(C)=C(c2ccc(OCCN(C)C)cc2)c2ccc(OCCN(C)C)cc2)cc1 | -46.1% (active) | -53.5% (active) | 3.78% (active) | 12.6% | -64.1% (active) | 1.05% (active) | -82.6% (active) | -66.3% (active) | -79.9% (active) | -88.4% (active)
O=C(CSc1nc2ccccc2c(=O)n1CCc1ccccc1)Nc1ccc(S(=O)(=O)Nc2ccc(Cl)nn2)cc1 | 92.4% | 117% | 78.7% | 92.2% | 92.9% | 89.3% | 98.6% | 84.6% | 96.1% | 108%
CN1CCN(c2ccc(Nc3nc(NCCNS(=O)(=O)c4ccc(Cl)cc4)c4sccc4n3)cc2)CC1 | 47.7% | 44.3% | 72.9% | 104% | 60.1% | 81.8% | 93.6% | 98.5% | 92% | 94.5%
C#C[C@]1(O)CC[C@H]2[C@@H]3CC=C4c5sc(Nc6cccc(F)c6)nc5CC[C@]4(C)[C@H]3CC[C@@]21C | -28.6% (active) | -23.3% (active) | 24.1% | 35.8% | 10% | 19.2% | 42.6% | 5.77% (active) | -57.6% (active) | 13.8%
Cc1ccc2c(n1)C(=O)C(Cl)=C(Nc1ccc(C#N)cc1)C2=O | 1.89% (active) | 106% | 110% | 96.4% | 96.6% | 89.6% | 98.9% | 95.7% | 70.4% | 99.8%
O=C(O)c1ccc(-n2c(=O)n(-c3cccc(C(F)(F)F)c3)c(=O)c3cc(-c4ccc(F)cc4F)ccc32)cc1 | 10.4% | 48.5% | -12.1% (active) | 13.4% | 11.1% | 3.4% (active) | -60.4% (active) | -3.72% (active) | 5.95% (active) | 26.1%
Cc1nc(/N=C(N)/N=C(\N)c2cccc(Br)c2)sc1C | 25.1% | 17.8% | 62.9% | 42.9% | 47% | 59.8% | 69.8% | 28.1% | 43.5% | 72.8%
CCc1cc(OC(=O)N2CCN(CCC(C)(COC(C)(C)C)COC(C)(C)C)CC2)ccc1Nc1cc(-c2ccc(-n3cccn3)cc2)[nH]n1 | 65.9% | 47.3% | 48.7% | 86.2% | 74.9% | 53.9% | 90.8% | 85.8% | 104% | 96.6%
CCOC(=O)c1c(NC(=O)c2ccc(C(F)(F)F)cc2)sc2c(CN3CCN(C)CC3)c(O)ccc12 | -72.9% (active) | -52.1% (active) | 63.8% | -27.3% (active) | -88% (active) | -79% (active) | 64.4% | 28.8% | -93.1% (active) | -82.3% (active)
O=C1[C@@H]2Cc3c([nH]c4ccccc34)[C@H](c3ccc(Br)cc3)N2C(=O)CN1C1CCN(Cc2c(Cl)cccc2Cl)CC1 | 89.4% | 84.4% | 66.3% | 92.2% | 96.9% | 80% | 95.6% | 78.3% | 91.7% | 111%
NC(=O)n1c(=O)n(-c2cccc(C(F)(F)F)c2)c(=O)c2cc(-c3ccc(F)cc3F)ccc21 | 10.1% | 74.8% | -18.3% (active) | 11% | 6.64% (active) | -11.8% (active) | -59.7% (active) | -6.78% (active) | -28.3% (active) | 26.1%
Cc1ncn(-c2ccc(/C=N/Nc3ccnc4cc(Cl)ccc34)cc2)c1C | -59.4% (active) | -77.5% (active) | -24.2% (active) | 42.3% | -81.7% (active) | -21.3% (active) | -19.7% (active) | -74.4% (active) | -88.9% (active) | -79.3% (active)
COc1ccc2c(c1)c(-c1nc(N)nnc1-c1c[nH]c3ccccc13)cn2C | 22.9% | 14.5% | -11.9% (active) | 31.5% | 24.6% | 43.4% | 26% | 26.1% | 33.1% | 54.5%
CC(C)(O)c1cncc(-c2ccc3ncc(C#N)c(N4CCc5cc(F)c(Cl)cc54)c3c2)c1 | 9.91% (active) | 9.96% (active) | -12.6% (active) | 11.2% | 20.1% | 11.9% | -22.4% (active) | -7.62% (active) | 5.41% (active) | 9.63% (active)
CN1CCN(Cc2ccc(NC(=O)c3cncc(C#Cc4cnc5ccc(OCC(F)F)nn45)c3)cc2C(F)(F)F)CC1 | -57.4% (active) | -66% (active) | -95.1% (active) | -31.7% (active) | -72.7% (active) | -19.4% (active) | -95.7% (active) | -46.8% (active) | -91.2% (active) | -82.4% (active)
N#Cc1c(-c2cccs2)cc(-c2cnccn2)nc1SCC(=O)N/N=C/c1ccc(Cl)cc1 | 98.5% | 104% | 95.8% | 105% | 100% | 93.9% | 101% | 91.3% | 92% | 110%
C#CCOc1ccccc1C(OC(=O)c1ccccc1)C(=O)NC(C)(C)C(C)(C)C (stereo not given) | 78.3% | 74.6% | 71.4% | 95.1% | 87.1% | 60.7% | 80.8% | 66.9% | 91.6% | 101%
CCOC(=O)c1c(N)c(C#N)cn1Cc1ccc(Cl)cc1Cl | 48.8% | 80.4% | 47.3% | 68.7% | 64.1% | 71.5% | 78% | 59.8% | 78.8% | 92.6%
O=C(/C=C/c1csc(Br)n1)NO | 49% | 11.3% | 9.37% (active) | 38.5% | 31.4% | 44.3% | -33.1% (active) | -2.56% (active) | -13.8% (active) | 33.4%
O=S(=O)(NCCCNc1nccc(-c2[nH]c(-c3ccccc3)nc2-c2ccc(F)c(O)c2)n1)c1ccc(C(F)(F)F)cc1 | 38.1% | 94.9% | -0.845% (active) | 43.2% | 33.5% | 40.8% | -0.786% (active) | 2.32% (active) | 46.3% | 30.1%
O=C(CCCCCCNC(=O)C(O)(O)C(F)(F)F)Nc1ncc(-c2ccc(Br)cc2)s1 | 3.85% (active) | 1.78% (active) | 35.9% | 2.52% (active) | -35.4% (active) | 10.5% | -70.3% (active) | -52.1% (active) | -89.7% (active) | 3.46% (active)
